# Measured values as given in ChEMBL document CHEMBL4513216, “Probing the Open Global Health Chemical Diversity Library for Multistage-Active Starting Points for Next-Generation Antimalarials” (ACS Infect Dis, 2020).
# In all, about 68,000 compounds went through this assay and about 2,700 (4%) showed an effect of 50% or more. The sample as a whole holds a higher share of strong results than the screen did.
# System: Plasmodium berghei
# Assay: Screen against P. berghei liver stage (PbLuc), transformed with Luciferase, at 2uM
# Type: functional, HepG2
# Conditions: tested at 2 uM
row,Compound,INHIBITION [%]
1,N#Cc1ccc(N2CCC3(CCC(=O)N3CCN3CCCC3)CC2)nc1,52.96
2,COc1cc(C)c(CN2CCC3(CC2)[C@H](O)C[C@@H]3OCCN)cc1C,72.05
3,Cn1c(CC(=O)O)c(Sc2ccccc2)c2ccccc21,52.89
4,O=C(N[C@@H]1CN[C@H]2CCCO[C@H]21)c1cccnc1,33.69
5,N#CCCNC(=O)CSc1ccc(F)cc1F,21.22
6,CCn1nc(C)c2c1cnn2CCNS(=O)(=O)c1ccccc1,0.36
7,Cc1ccc(CNCC2CCCn3ccnc32)s1 (stereo unspecified),14.82
8,CN1C(=O)C2(CCN(CC3CCC3)C2)c2ccccc21 (stereo unspecified),19.05
9,C1CCCN(c2nc(C3CC3)no2)CC1,28.02
10,COCc1nnc(C(=O)N2CCCC(O)C2)o1 (stereo unspecified),30.88
11,CN1CCOC[C@H]1c1nc(-c2ccc(F)cc2F)c[nH]1,3.55
12,CC(C)NS(=O)(=O)c1cc(C(=O)O)cc(-c2ccccc2CO)c1,76.6
13,Cc1nc2cc(O)nn2c(C)c1CCC(=O)NCCCC(C)C,37.68
14,FC(F)(F)c1ccc2nc([C@H]3CCN(C4CCCCC4)C3)[nH]c2c1,-5.77
15,COc1ccc(OCCCNCCn2cccn2)cc1,31
16,Cc1cccc(COc2ccc(C(C)NS(N)(=O)=O)cc2)c1 (stereo unspecified),9.42
17,Cc1cc(CN2Cc3ccccc3CC2c2nnc(C)o2)on1 (stereo unspecified),21.91
18,COc1nn(C)c2c1CCCN(C(=O)c1ccc(C)c(F)c1)C2,-128.25
19,Cn1c(SCC2OCCc3ccccc32)n[nH]c1=O (stereo unspecified),54.53

row,Compound,INHIBITION [%]
1,COc1cc(Cl)c(NC(=O)NCCn2cccc2)cc1OC,-23.44
2,Cc1ccc(C2COCCN2C(=O)c2ccc(N(C)C)cc2)o1 (stereo unspecified),30.73
3,CC(C)N1CCC(CNCc2c[nH]nc2C(C)(C)C)C1 (stereo unspecified),66.97
4,CC(C)NC(=O)N1CCN(CC2CC2)CC2(CNC(=O)C2)C1 (stereo unspecified),13.38
5,CNC(=O)c1cccc(NC(=O)NCc2ccccc2)c1C,-7.16
6,Cc1nn2cccnc2c1C(=O)N1CCCC(n2ccnc2)C1 (stereo unspecified),28.51
7,CN(CC(=O)N1CCOCC(CO)C1)Cc1ccccn1 (stereo unspecified),14.96
8,Cc1noc([C@H]2C[C@@H]3CCN(C(=O)N(C)C)C[C@H]3O2)n1,-7.58
9,Cc1cccc(=O)n1CCC(=O)N1CC[C@@](O)(C2CCC2)[C@H](C)C1,-11.55
10,CS(=O)(=O)N1C[C@H]2CC[C@@H](C1)N(Cc1ccc3nsnc3c1)C2,6.3
11,COC(=O)c1cc(C2CC2)nc2c(C#N)cnn12,11.95
12,O=C(CCC1CCCC1)NCCn1nc(C2CCNC2)c2nccnc21 (stereo unspecified),26.52
13,CCC(CC)c1cc(CNC(=O)N2CCCC(C(=O)NC)C2)on1 (stereo unspecified),59.8
14,CCc1ccc(C(=O)N2CCCC(CNS(C)(=O)=O)C2)o1 (stereo unspecified),-23.94
15,COc1ccc(C(=O)C2CCCN(c3cc(OC)ncn3)C2)c(C)c1 (stereo unspecified),60
16,CCN1CCN(CC(O)c2cc(Cl)ccc2Cl)CC1 (stereo unspecified),-31.79
17,CCOc1ccccc1C(CC(=O)Nc1ccccc1)NC(C)=O (stereo unspecified),23.45
18,CC(NCc1ccccc1Br)c1ccc2[nH]c(=O)[nH]c2c1 (stereo unspecified),20.28
19,CC1CS(=O)(=O)CCN1CCCc1ccc(Cl)cc1 (stereo unspecified),-15.12

row,Compound,INHIBITION [%]
1,O=C(NS(=O)(=O)c1ccccc1C(F)(F)F)c1cccc2c1OCCO2,37.69
2,Cc1[nH]c2ccc(C(=O)N3C[C@@H](O)[C@H](N4CCOCC4)C3)cc2c1C,21.97
3,CCc1[nH]ncc1C(=O)N1CCCC(n2nc(C)cc2C)C1 (stereo unspecified),12.75
4,CN(CCNC(=O)c1cnc(-c2ccccc2)nc1)S(C)(=O)=O,-50.8
5,CN1CCN(CCc2ncnn2-c2ccc3c(c2)OCO3)CC1,65.76
6,CC(C)(C)c1cnc(CN2CCC[C@H]2CO)o1,56.72
7,c1ccc(OC2CCCC2)c(CNC2CCc3ncnn3C2)c1 (stereo unspecified),-12.48
8,CCCS(=O)(=O)N1CCC2(CC1)CN(c1ccccn1)CCO2,72.41
9,CC(C)CN1CCCC1c1ccc(C(=O)Nc2cn(C)nn2)s1 (stereo unspecified),-28.11
10,CCN(C)S(=O)(=O)N(CC)Cc1cccc(-c2ccncc2)c1,21.24
11,Cc1ccc(CN2CC3(CCN(C(=O)C4CC4)CC3)CC2C(=O)O)o1 (stereo unspecified),15.46
12,Cc1cccc(N2CCC3(CCCN3Cc3cnn(C)c3C)CC2)n1,11.33
13,O=C1CCN(C(=O)C2(c3ccc(F)cc3)CCOCC2)CCN1,63.46
14,COc1ccc(-n2ncc(C(C)NC3CCSCC3)c2C)cc1 (stereo unspecified),-62.99
15,Cc1nn(C)c(C)c1CN(C)S(=O)(=O)c1c(C)n[nH]c1C,16.49
16,CC(C)COC(C)C(=O)NCCNS(C)(=O)=O (stereo unspecified),52.74
17,Cc1ccc(NS(=O)(=O)c2c[nH]c3ncccc23)nc1,-27.36
18,O=C(c1ccncc1)N1CCC(Oc2cccc(C(F)(F)F)c2)CC1,26.74
